Source: PubChem BioAssay
Active and inactive are the calls of the source. Unless noted, how the calls were made is not given here.

What was measured:
[1] = anti-His antibody binders, primary screen, artefact control for SMM control protein annotation, biochemical, small-molecule microarray, 635 nm fluorescence (AID 1128); details: anti-His Alexa647 antibody binding, higher = more signal;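 further: score merges feature fluorescence with signal-to-noise for each printed compound spot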
[2] = system: Human papillomavirus type 1a E7 protein (residues 1-88); test: HPV1a E7 small-molecule binders, primary screen, biochemical, small-molecule microarray, residues 1-88, 635 nm (AID 1129); details: small-molecule microarray binding, fluorescence 635 nm; higher = more signal
[3] = target: Focal adhesion kinase 1 (Homo sapiens) (UniProt Q05397); test: small-molecule microarray binders of FAK, primary screen, biochemical, 635/667 nm fluorescence, BSA, DTT (AID 1130); details: PTK2 binding, 635 nm fluorescence, higher = more signal;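 further: composite of spot emission at 667 nm and signal to noise over triplicate slides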
[4] = system: Fibrinogen (Alexa647-labelled); test: fibrinogen binders on compound microarrays, profiling panel, artefact control for SMM control-protein annotation, biochemical, small-molecule microarray, 635/667 nm fluorescence (AID 1131); details: fibrinogen-A647 binding fluorescence, higher = more signal;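 further: z-score merges 667 nm fluorescence with per-spot signal-to-noise over triplicate slides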
[5] = target: Follistatin (Homo sapiens) (UniProt P19883); test: follistatin binders on small-molecule microarrays, primary screen, biochemical, small-molecule microarray, 635/667 nm fluorescence (AID 1132); details: FST binding, 635 nm fluorescence, higher = more signal
[6] = target: Fibroblast growth factor 2 (Homo sapiens) (UniProt P09038); test: FGF2 binders on small-molecule microarrays, primary screen, biochemical, small-molecule microarray, 635/667 nm fluorescence (AID 1133); details: small-molecule microarray binding, FGF2, fluorescence 635/667; higher = more signal
[7] = mitochondrial membrane potential change in A549 cells, profiling panel, cell-based, JC-1 fluorescence, basal, 24 h, 100 nL (AID 1138); details: higher = more signal;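 further: A549 lung adenocarcinoma cells under basal conditions with no added stimulus; test concentration not given here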
[8] = system: Lefty1; test: Lefty1 binders on small-molecule microarrays, primary screen, biochemical, small-molecule microarray, 635/667 nm fluorescence (AID 1139); details: small-molecule microarray binding, fluorescence 635/667; higher = more signal
[9] = system: wheat germ agglutinin (Triticum aestivum), Alexa647-labelled; test: wheat germ agglutinin binders on compound microarrays, profiling panel, artefact control for SMM control-protein annotation, biochemical, small-molecule microarray, 635/667 nm fluorescence (AID 1140); details: WGA-A647 binding, 635 nm fluorescence, higher = more signal;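 further: score merges 667 nm feature emission with signal to noise over triplicate slides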
[10] = target: Luciferin 4-monooxygenase (Photinus pyralis) (UniProt P08659); test: firefly luciferase enzyme inhibitors, primary screen, biochemical, luminescence, purified enzyme, 2006 set (AID 1141); details: SteadyGlo luminescence, 30 min, higher = more signal, called active from +8 up or from −8 down;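 further: cell-free assay with purified firefly luciferase at 100 ng per well in PBS; test concentration not given here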
[11] = system: Wnt5a (protein binding on small-molecule microarray); test: Wnt5a binders on small-molecule microarray, primary screen, biophysical, 635/667 nm fluorescence (AID 1142); details: 635 nm fluorescence, higher = more signal;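 further: fluorescence read at 667 nm with signal to noise per printed feature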
[12] = cell viability in Huh7 cells, primary screen, cytotoxicity control for HCV replication inhibitor project, CellTiter-Glo luminescence, basal, 48 h (AID 1143); details: Huh7 HCV replicon, higher = more signal, called active from +8 up or from −8 down;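 further: Huh7 hepatoma cells carrying a hepatitis C replication reporter with no stimulus; test concentration not given here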
[13] = P. aeruginosa biofilm formation inhibitors, primary screen, PAO1 strain, BacTiter-Glo luminescence, LB-PBS (AID 1144); details: 12 h, higher = more signal
[14] = CREB reporter modulators without forskolin, primary screen, cell-based, PC12, CRE-LacZ reporter, unstimulated (AID 1145); details: no forskolin, luminescence, 4.5 h, higher = more signal, called active from +8 up or from −8 down
[15] = CREB reporter modulators under forskolin, primary screen, cell-based, PC12, CRE-LacZ reporter, forskolin-stimulated (AID 1146); details: luminescence, 4.5 h, higher = more signal, called active from +8 up or from −8 down;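 further: PC12 cells with 6xCRE LacZ reporter stimulated by forskolin 10 µM; beta-galactosidase reporter signal reflecting CREB driven transcription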
[16] = target: Streptavidin (Streptomyces avidinii) (UniProt P22629); test: streptavidin binders on small-molecule microarray, primary screen, artefact control for SMM compound annotation, biophysical, 635/667 nm fluorescence (AID 1147); details: streptavidin binding, higher = more signal;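 further: signal reflects streptavidin binding to arrayed compounds as a control protein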
[17] = small-molecule binders of probe aInhba, primary screen, biochemical, small-molecule microarray, 635/667 nm fluorescence (AID 1148); details: higher = more signal;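 further: score merges 667nm spot fluorescence with signal-to-noise for antibody binding to printed compounds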
[18] = target: Torsin-1A (Homo sapiens) (UniProt O14656); test: torsin A binders from cell lysate, primary screen, small-molecule microarray, wild-type, 635/667 nm (AID 1149); details: COS7 hTOR1A-WT lysate, 635 nm fluorescence, higher = more signal
[19] = target: Torsin-1A (Homo sapiens) (UniProt O14656); test: small-molecule binders of mutant TOR1A in lysate, primary screen, cell lysate, small-molecule microarray, COS7 lysate, 635/667 nm fluorescence (AID 1150); details: COS7 hTOR1A mutant lysate, 635 nm fluorescence, higher = more signal;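 further: score pools 667 nm emission and signal to noise measuring lysate protein binding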
[20] = system: Sonic hedgehog protein (Shh); test: small-molecule binders of Shh protein, primary screen, biochemical, small-molecule microarray, 635/667 nm fluorescence (AID 1151); details: small-molecule microarray binding, 635 nm fluorescence; higher = more signal;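 further: Shh protein binding to compounds spotted on small-molecule microarray slides; score combines spot fluorescence intensity with signal-to-noise across triplicate slides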

Luciferin 4-monooxygenase (Photinus pyralis), sequence (P08659 whole entry, looked up): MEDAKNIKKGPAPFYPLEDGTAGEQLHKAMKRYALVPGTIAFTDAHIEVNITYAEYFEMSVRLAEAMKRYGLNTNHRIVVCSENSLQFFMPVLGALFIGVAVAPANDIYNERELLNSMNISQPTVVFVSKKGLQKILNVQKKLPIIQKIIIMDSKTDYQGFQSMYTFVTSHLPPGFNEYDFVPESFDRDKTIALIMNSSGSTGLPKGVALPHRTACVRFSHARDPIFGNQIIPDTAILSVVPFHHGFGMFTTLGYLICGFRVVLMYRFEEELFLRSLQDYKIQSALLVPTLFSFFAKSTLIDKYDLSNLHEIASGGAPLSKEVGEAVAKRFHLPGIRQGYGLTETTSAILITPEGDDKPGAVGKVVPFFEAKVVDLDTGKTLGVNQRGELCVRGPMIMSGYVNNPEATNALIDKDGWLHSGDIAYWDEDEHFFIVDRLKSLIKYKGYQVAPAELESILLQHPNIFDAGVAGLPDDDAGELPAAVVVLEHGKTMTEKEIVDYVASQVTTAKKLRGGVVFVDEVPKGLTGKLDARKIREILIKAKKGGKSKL
Fibroblast growth factor 2 (Homo sapiens), sequence (P09038 whole entry, looked up): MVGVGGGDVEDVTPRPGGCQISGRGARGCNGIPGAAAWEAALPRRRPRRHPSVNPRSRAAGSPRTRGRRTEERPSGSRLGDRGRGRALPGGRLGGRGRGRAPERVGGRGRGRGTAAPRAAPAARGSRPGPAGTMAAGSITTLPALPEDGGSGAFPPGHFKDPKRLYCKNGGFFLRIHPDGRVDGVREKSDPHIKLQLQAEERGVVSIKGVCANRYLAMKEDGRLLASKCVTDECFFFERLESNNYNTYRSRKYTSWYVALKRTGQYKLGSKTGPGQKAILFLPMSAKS
Streptavidin (Streptomyces avidinii), sequence (P22629 whole entry, looked up): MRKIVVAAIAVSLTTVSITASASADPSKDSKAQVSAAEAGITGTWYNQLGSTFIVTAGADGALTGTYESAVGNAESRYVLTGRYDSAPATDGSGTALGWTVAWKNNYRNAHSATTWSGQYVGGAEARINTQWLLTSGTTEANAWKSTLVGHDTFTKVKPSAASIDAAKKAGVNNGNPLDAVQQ
Focal adhesion kinase 1 (Homo sapiens), sequence (Q05397 whole entry, looked up): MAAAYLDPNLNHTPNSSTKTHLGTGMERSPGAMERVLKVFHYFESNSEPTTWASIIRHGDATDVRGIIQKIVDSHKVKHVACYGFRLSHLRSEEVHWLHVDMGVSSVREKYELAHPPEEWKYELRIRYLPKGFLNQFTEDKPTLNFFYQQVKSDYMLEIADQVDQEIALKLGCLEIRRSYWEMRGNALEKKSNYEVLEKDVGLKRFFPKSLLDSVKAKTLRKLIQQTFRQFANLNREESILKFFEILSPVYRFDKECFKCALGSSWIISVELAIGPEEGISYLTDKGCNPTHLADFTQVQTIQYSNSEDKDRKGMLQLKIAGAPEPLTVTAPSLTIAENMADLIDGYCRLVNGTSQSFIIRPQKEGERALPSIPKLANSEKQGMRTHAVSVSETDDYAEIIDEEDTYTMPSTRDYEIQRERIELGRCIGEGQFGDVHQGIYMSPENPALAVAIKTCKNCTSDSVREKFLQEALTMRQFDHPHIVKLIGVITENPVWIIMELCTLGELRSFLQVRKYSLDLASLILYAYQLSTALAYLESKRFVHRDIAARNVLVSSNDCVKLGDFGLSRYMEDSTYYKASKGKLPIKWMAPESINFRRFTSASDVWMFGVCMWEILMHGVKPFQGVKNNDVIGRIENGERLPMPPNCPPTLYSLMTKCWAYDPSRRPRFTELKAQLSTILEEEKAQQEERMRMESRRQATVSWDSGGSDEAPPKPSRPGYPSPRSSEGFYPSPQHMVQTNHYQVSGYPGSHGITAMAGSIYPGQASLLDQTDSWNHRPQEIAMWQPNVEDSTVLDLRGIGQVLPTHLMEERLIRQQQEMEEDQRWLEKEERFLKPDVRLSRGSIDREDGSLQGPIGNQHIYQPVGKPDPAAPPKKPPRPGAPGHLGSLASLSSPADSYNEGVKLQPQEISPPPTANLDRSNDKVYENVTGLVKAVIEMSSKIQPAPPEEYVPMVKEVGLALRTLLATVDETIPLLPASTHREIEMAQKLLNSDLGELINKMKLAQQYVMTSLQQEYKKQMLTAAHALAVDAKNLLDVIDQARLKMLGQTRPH
Torsin-1A (Homo sapiens), sequence (O14656 whole entry, looked up): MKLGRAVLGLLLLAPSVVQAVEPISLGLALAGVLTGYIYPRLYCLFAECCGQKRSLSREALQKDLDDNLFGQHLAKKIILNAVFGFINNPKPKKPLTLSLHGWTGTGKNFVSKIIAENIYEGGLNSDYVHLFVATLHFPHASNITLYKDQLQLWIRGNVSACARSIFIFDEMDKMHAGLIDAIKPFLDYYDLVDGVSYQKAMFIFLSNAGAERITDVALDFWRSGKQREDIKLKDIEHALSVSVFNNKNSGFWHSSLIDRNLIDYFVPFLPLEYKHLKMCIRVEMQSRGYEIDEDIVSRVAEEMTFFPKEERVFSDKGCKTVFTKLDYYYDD
Follistatin (Homo sapiens), sequence (P19883 whole entry, looked up): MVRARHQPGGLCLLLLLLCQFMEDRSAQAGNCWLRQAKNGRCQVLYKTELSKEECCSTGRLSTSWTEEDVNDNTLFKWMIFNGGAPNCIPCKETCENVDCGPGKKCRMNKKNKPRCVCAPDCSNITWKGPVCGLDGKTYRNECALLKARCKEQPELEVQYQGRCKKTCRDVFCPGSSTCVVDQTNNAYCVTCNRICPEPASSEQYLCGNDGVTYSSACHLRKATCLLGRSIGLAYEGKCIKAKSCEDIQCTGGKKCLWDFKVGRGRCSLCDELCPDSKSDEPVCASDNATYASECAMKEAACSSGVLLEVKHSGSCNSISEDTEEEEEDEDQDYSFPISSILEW

Structure (SMILES) | composite z-score [1] | composite z-score [2] | composite z-score [3] | composite z-score [4] | composite z-score [5] | composite z-score [6] | z-score [7] | composite z-score [8] | composite z-score [9] | z-score [10] | composite z-score [11] | z-score [12] | z-score [13] | z-score [14] | z-score [15] | composite z-score [16] | composite z-score [17] | composite z-score [18] | composite z-score [19] | composite z-score [20]
COCCCNC(=O)[C@]1(CCC(=O)OC(C)(C)C)N=C(c2ccc(OCCCO)cc2)O[C@@H]1c1ccccc1 | 3.52 | 1.26 | 0.807 | 0.272 | 1.21 | -0.0959 | 0.229 | -0.989 | 1.12 | -0.127 (inactive) | 0.163 | 0.11 (inactive) | 1.2 (inactive) | 0.699 (inactive) | -0.625 (inactive) | 0.172 | 0.346 | 1.11 | 2.06 | -1.52
O=C(O)[C@H](Cc1ccccc1)n1cc(-c2ccccn2)nn1 | 0.908 | 0.585 | 0.19 | 0.919 | 0.676 | 0.0069 | -0.47 | 0.5 | 0.425 | 1.01 (inactive) | 0.0676 | -0.437 (inactive) | -0.0406 (inactive) | 0.688 (inactive) | -0.377 (inactive) | 0.303 | -0.0645 | 0.307 | 0.407 | 0.506
COC(=O)[C@H](Cc1ccccc1)N1CC(/C=C/C2CC2)=C[C@@H]1[C@@H](O)Cc1ccccc1 | 0.303 | 1.14 | 0.28 | 0.971 | 0.958 | 0.418 | 0.33 | 1.26 | 0.982 | -0.186 (inactive) | 0.624 | -1.63 (inactive) | -1.18 (inactive) | 3.31 (inactive) | 5.89 (inactive) | 0.756 | 0.0471 | 0.957 | -0.038 | 1.81
CCOC(=O)C1=C[C@@H](c2ccccc2)N(S(=O)(=O)c2ccc(C)cc2)[C@H]1c1cccc(Cl)c1 | 2.44 | 1.17 | 0.283 | 0.612 | 0.938 | 0.111 | 3.78 | 0.465 | 1.31 | 1.18 (inactive) | 0.55 | -3.89 (inactive) | 1.51 (inactive) | 0.182 (inactive) | -0.451 (inactive) | 1.34 | 0.351 | 0.631 | 0.569 | 0.319
Cc1ccc(F)cc1S(=O)(=O)N[C@@H]1CCN(Cc2ccc(OC(C)C)cc2)C1 | 0.111 | -1.37 | -0.425 | -0.907 | -0.235 | 0.47 | 1.14 | -0.177 | -1.28 | 0.0358 (inactive) | -0.0943 | -3.86 (inactive) | 0.816 (inactive) | 1.76 (inactive) | 0.524 (inactive) | -0.293 | -0.341 | 0.277 | 0.719 | -0.0003
C=C(C(=O)CC[C@H](OC(=O)c1cccnc1)c1ccc(CO)o1)C(C)C | -0.109 | 1.09 | -0.22 | 0.88 | 0.886 | 0.962 | -0.559 | 1.04 | 0.884 | -1.55 (inactive) | 0.159 | 0.3 (inactive) | 0.232 (inactive) | 0.48 (inactive) | 1.17 (inactive) | 0.441 | 0.228 | 0.684 | 0.449 | 1.79
C=CCN1C(=O)[C@@]2(O[C@@H](CCO)[C@H]([Si](C)(C)c3ccc(OC)cc3)[C@H]2C)c2cc(N3C(=O)c4ccccc4Oc4ccccc43)ccc21 | 0.939 | 0.551 | 0.17 | 0.485 | 0.144 | 0.675 | 0.00401 | 0.24 | 0.615 | -1.49 (inactive) | 0.485 | -7.93 (inactive) | -1.4 (inactive) | 18.4 (active) | -3.87 (inactive) | 0.031 | -0.102 | -0.331 | -0.0355 | 0.23
NC(N)=NCc1cn(CCc2c[nH]c3ccccc23)nn1 | 2 | 0.599 | 0.0313 | 0.367 | 0.832 | 1.07 | 0.0134 | 1.05 | 0.0932 | -0.813 (inactive) | 0.131 | -0.343 (inactive) | 0.845 (inactive) | -0.0989 (inactive) | 0.0771 (inactive) | 0.294 | 0.0275 | 0.607 | 0.734 | 1.54
NC(=O)NCC#Cc1ccc2c(c1)[C@]1(C(=O)N2)[C@H](c2ccc(O)cc2)N2[C@H](c3ccccc3)[C@H](c3ccccc3)OC(=O)[C@H]2[C@@H]1C(=O)Nc1nc2ccccc2s1 | -0.185 | 0.622 | -0.15 | 0.666 | 1.44 | 1.49 | -2.24 | 0.9 | 0.717 | -1.49 (inactive) | 0.303 | -0.623 (inactive) | -1.41 (inactive) | -0.788 (inactive) | -0.988 (inactive) | 0.106 | -0.0018 | 0.374 | -0.0346 | 1.09
[N-]=[N+]=Nc1ccccc1C[C@@]1(C(=O)O)N=C(c2ccc(OCCCO)cc2)O[C@@H]1c1ccccc1 | 1.22 | 0.749 | 0.769 | 0.997 | 0.247 | -0.0664 | 0.528 | -0.634 | 1.09 | -0.972 (inactive) | 0.104 | -0.275 (inactive) | -0.078 (inactive) | -0.585 (inactive) | -0.218 (inactive) | 1.48 | 0.0633 | 0.0324 | 0.779 | -0.0424
